The results in this text go back to PubChem BioAssay (NCATS).

The target in assay [1] is Rap guanine nucleotide exchange factor 3 (Homo sapiens) (UniProt O95398). In words: Confirmatory qHTS for antagonist of cAMP-regulated guanine nucleotide exchange factor 3 (EPAC1) (AID 1645880). Further: nearly all actives have a fitted effect of over 55% in size. Further: potency means the concentration at half of the fitted maximal effect. In a few lines: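 Released BODIPY-GDP fluoresces less than Rap1-bound BODIPY-GDP; the signal is followed at 480/540 nm at 5-min intervals over 30 min, after 5 min at room temperature. Reactions contain 100 nM EPAC1, 250 nM RAP1B-BODIPY-GDP and 50 uM GDP; results are normalized to ATA and DMSO.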
A general note: In qHTS, concentration-response curves come from the screen itself.

The target is the same in assay [2]. In words: Confirmatory qHTS for agonist of cAMP-regulated guanine nucleotide exchange factor 3 (EPAC1) (AID 1645881).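 Further: EPAC1 catalysed release of BODIPY-GDP from Rap1B seen as fluorescence loss; 100% = effect of cAMP agonist control; nearly all actives have a fitted effect of over 75% in size.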
The target in assay [3] is Rap guanine nucleotide exchange factor 4 (Homo sapiens) (UniProt Q8WZA2). Description: Confirmatory qHTS for agonist of cAMP-regulated guanine nucleotide exchange factor 4 (EPAC2) (AID 1645884).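 Further: nucleotide exchange releases bodipy-GDP from Rap1 and this lowers its fluorescence; on the % scale 0 is the no-effect control and ±100 the full control effect; nearly all actives have a fitted effect of over 65% in size.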
For assay [4] the target is unchanged. In words: Confirmatory qHTS for antagonist of cAMP-regulated guanine nucleotide exchange factor 4 (EPAC2) (AID 1645885). Further: nearly all actives have a fitted effect of over 25% in size. Further: potency means the concentration at half of the fitted maximal effect. On activity change, negative = inhibition: on the % scale 0 is the no-effect control and ±100 the full control effect.
Assay [5] has as its target Rap guanine nucleotide exchange factor 3 (Homo sapiens) (UniProt O95398). In words: Counterscreen qHTS for antagonist of cAMP-regulated guanine nucleotide exchange factor 3 (EPAC1) (AID 1645888). Further: % of control where 0% means no effect. In a few lines: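 Rap1B–BODIPY-GDP (250 nM) with 50 uM GDP; compounds pin-transferred to 9.74 nM–152 uM final (activator) or from 7.32 nM upwards (inhibitor). Fluorescence Ex/Em 480/540 nm read at 5 and 30 min, then after adding cAMP or buffer, at room temperature.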
A general note: A counterscreen serves to expose hits that act by an unwanted route or on another target.

Records with an inconclusive call do not appear. Values without a mark were called inactive. Activity calls are given as the source filed them. The call rests on the fitted dose curve; in most records, active means well fitted curve in the direction sought with a large enough effect; inconclusive means small, poorly fitted or top-dose-only effect, or another doubt; inactive means no such curve, though single readings can be large; an effect the other way counts as inactive or inconclusive.

Rap guanine nucleotide exchange factor 3 (Homo sapiens), sequence (O95398 whole entry, looked up): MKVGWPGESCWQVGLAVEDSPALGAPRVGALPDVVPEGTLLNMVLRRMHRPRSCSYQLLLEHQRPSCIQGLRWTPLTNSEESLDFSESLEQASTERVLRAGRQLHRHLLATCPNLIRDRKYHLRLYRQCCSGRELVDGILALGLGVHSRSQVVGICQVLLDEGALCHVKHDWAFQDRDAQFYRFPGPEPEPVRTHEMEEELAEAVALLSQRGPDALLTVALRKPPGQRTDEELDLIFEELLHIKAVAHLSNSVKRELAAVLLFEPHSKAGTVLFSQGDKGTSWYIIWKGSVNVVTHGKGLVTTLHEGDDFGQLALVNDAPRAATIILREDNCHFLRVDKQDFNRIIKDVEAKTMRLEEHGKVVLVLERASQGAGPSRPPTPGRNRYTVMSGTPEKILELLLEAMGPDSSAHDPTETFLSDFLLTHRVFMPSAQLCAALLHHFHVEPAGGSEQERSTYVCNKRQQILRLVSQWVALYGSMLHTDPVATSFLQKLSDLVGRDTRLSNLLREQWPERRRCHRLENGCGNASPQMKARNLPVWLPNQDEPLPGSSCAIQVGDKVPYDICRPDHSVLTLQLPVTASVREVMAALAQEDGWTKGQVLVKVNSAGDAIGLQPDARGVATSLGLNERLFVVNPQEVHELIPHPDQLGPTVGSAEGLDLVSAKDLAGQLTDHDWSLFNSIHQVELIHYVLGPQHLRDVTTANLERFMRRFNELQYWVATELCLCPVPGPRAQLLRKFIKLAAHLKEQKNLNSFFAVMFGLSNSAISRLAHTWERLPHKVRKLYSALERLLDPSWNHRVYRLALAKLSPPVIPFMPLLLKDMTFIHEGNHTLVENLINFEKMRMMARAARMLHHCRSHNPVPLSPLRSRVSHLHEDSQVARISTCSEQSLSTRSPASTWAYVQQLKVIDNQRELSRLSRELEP
Rap guanine nucleotide exchange factor 4 (Homo sapiens), sequence (Q8WZA2 whole entry, looked up): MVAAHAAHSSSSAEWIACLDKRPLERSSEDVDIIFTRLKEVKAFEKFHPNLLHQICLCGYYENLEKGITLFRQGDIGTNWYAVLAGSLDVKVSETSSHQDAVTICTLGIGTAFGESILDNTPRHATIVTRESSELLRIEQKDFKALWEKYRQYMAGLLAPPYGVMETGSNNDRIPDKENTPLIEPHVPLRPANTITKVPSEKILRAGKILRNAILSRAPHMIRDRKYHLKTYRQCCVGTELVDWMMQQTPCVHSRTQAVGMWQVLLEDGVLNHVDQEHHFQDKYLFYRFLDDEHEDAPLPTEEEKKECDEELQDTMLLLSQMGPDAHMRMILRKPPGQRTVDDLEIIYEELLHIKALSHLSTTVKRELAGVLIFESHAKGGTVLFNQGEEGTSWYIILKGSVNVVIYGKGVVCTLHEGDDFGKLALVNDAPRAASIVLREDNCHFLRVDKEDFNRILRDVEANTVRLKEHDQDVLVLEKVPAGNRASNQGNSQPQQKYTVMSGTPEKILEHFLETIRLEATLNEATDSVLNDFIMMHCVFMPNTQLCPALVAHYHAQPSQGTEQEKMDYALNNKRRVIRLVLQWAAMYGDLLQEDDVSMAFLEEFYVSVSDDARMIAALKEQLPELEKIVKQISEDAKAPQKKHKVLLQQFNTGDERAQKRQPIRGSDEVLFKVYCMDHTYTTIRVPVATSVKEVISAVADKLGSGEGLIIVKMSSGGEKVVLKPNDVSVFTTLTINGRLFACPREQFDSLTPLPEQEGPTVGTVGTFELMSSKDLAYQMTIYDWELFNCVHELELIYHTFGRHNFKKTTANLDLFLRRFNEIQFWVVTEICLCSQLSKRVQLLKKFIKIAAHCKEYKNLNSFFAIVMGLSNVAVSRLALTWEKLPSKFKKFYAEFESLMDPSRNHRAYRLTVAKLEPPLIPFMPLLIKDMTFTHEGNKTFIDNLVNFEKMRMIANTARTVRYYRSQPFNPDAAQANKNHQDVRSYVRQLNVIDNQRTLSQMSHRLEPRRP

On to `CC(C(=O)NC1CC(C)(C)NC(C)(C)C1)c1ccc([N+](=O)[O-])cc1` (stereo not given), for which the Potency entry in assay [1], in assay [2], in assay [3], in assay [4] and in assay [5] was “inactive” each time.
For `COc1ccccc1NC(=O)c1sc2nc(C)c(C(=O)Nc3ccc(C)cc3C)c(-c3ccco3)c2c1N`, the Potency entry in assay [1], in assay [2], in assay [3] and in assay [5] was “inactive” each time. For the same compound, in assay [4], the outcome was “inactive [at 12.7 µM]”.
Turning to `CSCCC(C(=O)O)N1C(=O)c2ccc(C(=O)O)cc2C1=O` (stereo not given), the Potency result in assay [1], in assay [2] and in assay [4] was “inactive” each time. In addition, in assay [3], the activation is 4.67% [at 17.1 µM, percent relative to cAMP agonist control]. Further, the activity change, negative = inhibition in assay [5] was -1.74% [at 30.8 µM].
For `Cc1cccc(CC2C(=O)Nc3ccccc32)c1` (stereo not given), the Potency entry in assay [1], in assay [2], in assay [3], in assay [4] and in assay [5] was “inactive” each time.
With `Cc1cccc(C(=O)Nc2ccc3c(c2)ncn3C)c1`, the Potency result in assay [1], in assay [2], in assay [3], in assay [4] and in assay [5] was “inactive” throughout.
With `Cc1cccc(NCC(=O)N/N=C\c2ccc[nH]2)c1`, the Potency result in assay [1], in assay [2], in assay [3], in assay [4] and in assay [5] was “inactive” in each case.
Turning to `COc1cc(C)ccc1S(=O)(=O)N1CCCCCC1`, the Potency entry in assay [1], in assay [2], in assay [3], in assay [4] and in assay [5] was “inactive” throughout.
For `Cc1cccc(Cn2cc(SCC(=O)Nc3nccs3)c3ccccc32)c1`, the Potency entry in assay [1], in assay [2], in assay [3], in assay [4] and in assay [5] was “inactive” throughout.
As to `CCOC(=O)N1CCN(C(=O)CSc2nnc(Cc3ccccc3)o2)CC1`, the Potency entry in assay [1], in assay [2], in assay [3], in assay [4] and in assay [5] was “inactive” throughout.
`Cc1ccc2nc3sc(C(=O)N4CCCc5ccccc54)c(N)c3cc2c1`: the Potency result in assay [1], in assay [2] and in assay [4] was “inactive” in each case. Also, the activation in assay [3] is 4.98% [at 17.1 µM, percent relative to cAMP agonist control]. In assay [5], the activity change, negative = inhibition was -0.0356% [at 30.8 µM].
As for `CS(=O)(=O)N1N=C(c2ccco2)CC1c1ccc(Cl)cc1Cl` (stereo not given), the Potency result in assay [1], in assay [2] and in assay [4] was “inactive” each time. In assay [3], the activation was 0.361% [at 17.1 µM, percent relative to cAMP agonist control]. Besides, the activity change, negative = inhibition in assay [5] is 3.91% [at 30.8 µM].
For the compound `COc1cccc(NC(=O)CCNC(=O)Cn2ccc3ccccc3c2=O)c1`, the Potency result in assay [1], in assay [2], in assay [3], in assay [4] and in assay [5] was “inactive” in each case.
For the compound `Cc1ccccc1CNC(=O)CCC(=O)N1CCSc2ccccc21`, the Potency result in assay [1], in assay [2], in assay [3], in assay [4] and in assay [5] was “inactive” in each case.
Consider `Cc1ccc(NC(=O)CN2C(=O)N/C(=C/c3ccccc3OCc3cccc(C(=O)O)c3)C2=O)cc1`, for which, in assay [1], the Potency is 31.6 µM (active). In addition, the Potency result in assay [2] and in assay [4] was “inactive” in each case. Moreover, the activation in assay [3] is -10.8% [at 17.1 µM, percent relative to cAMP agonist control]. In assay [5], the activity change, negative = inhibition was -1.86% [at 30.8 µM].
As to `Cc1ccc(C)n1-c1c(C(=O)NCCC(C)C)sc2ncccc12`, the Potency entry in assay [1], in assay [2], in assay [3], in assay [4] and in assay [5] was “inactive” throughout.
In the case of `COc1ccccc1Nc1nc(N)nc(CN2CCC(C)CC2)n1`, the Potency entry in assay [1], in assay [2], in assay [3], in assay [4] and in assay [5] was “inactive” throughout.
For the compound `O=C(/C=C/c1ccc2c(c1)OCO2)Nc1cc(S(=O)(=O)N2CCOCC2)ccc1N1CCOCC1`, the Potency entry in assay [1], in assay [2], in assay [3], in assay [4] and in assay [5] was “inactive” each time.
With `O=C1CSC2(C(=O)N(Cc3ccccc3F)c3ccccc32)N1c1ccc(F)cc1` (stereo not given), the Potency result in assay [1], in assay [2], in assay [3] and in assay [5] was “inactive” in each case. In addition, the outcome in assay [4] was “inactive [at 12.7 µM]”.
For `COC(=O)c1ccc2nc(-c3ccc(C)cc3)c(Cc3ccc(C)cc3)n2c1`, the Potency result in assay [1], in assay [2], in assay [3] and in assay [5] was “inactive” throughout. In addition, the Potency in assay [4] is 37.9 µM (active).
As for `CN(Cc1ccccc1)c1ncnc2onc(-c3ccc(F)cc3)c12`, the Potency result in assay [1], in assay [2], in assay [3], in assay [4] and in assay [5] was “inactive” throughout.
As to `COc1cn(CC(=O)Nc2cccc(C)c2C)c(CN2CCCCC2)cc1=O`, the Potency entry in assay [1], in assay [2], in assay [3], in assay [4] and in assay [5] was “inactive” each time.
Take `CCc1ccc(Nc2n[n+](-c3ccccc3)c(-c3cc(OC)c(OC)cc3Br)s2)cc1`: the Potency entry in assay [1], in assay [2], in assay [3], in assay [4] and in assay [5] was “inactive” in each case.
Consider `O=C1NC(=O)C2(CCC(C(=O)O)C2)N1` (stereo not given), for which the Potency result in assay [1], in assay [2] and in assay [4] was “inactive” in each case. Besides, the activation in assay [3] is 11.7% [at 17.1 µM, percent relative to cAMP agonist control]. For the same compound, in assay [5], the activity change, negative = inhibition is 14.4% [at 30.8 µM].
Consider `O=C(Nc1ccccc1C(F)(F)F)N1CCC(CN2CCc3ccccc3C2)CC1`, for which the Potency entry in assay [1], in assay [2], in assay [3], in assay [4] and in assay [5] was “inactive” in each case.
